# In PubChem BioAssay (NCATS):
# Where “and” joins values, the source holds several entries; their conditions need not be identical. Equal values may be shown once. Inconclusive results are not listed. Calls of active or inactive are those of the source. Unless noted, calls follow the shape of the dose curve; as a rule, active = well fitted curve in the direction sought with a large enough effect; inconclusive = small, poorly fitted or top-dose-only effect, or another doubt; inactive = no such curve, though single readings can be large; an effect the other way counts as inactive or inconclusive.
# Legend:
# [1] = target: RecQ-like DNA helicase BLM (Homo sapiens) (UniProt P54132); assay: qHTS Validation Assay for Inhibitors of Bloom's syndrome helicase (BLM) (AID 2364); also: potency is read from the fitted curve at half-maximal effect
# Procedure, shortened: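 BLM 50 nM in 25 mM Tris-HCl pH 8.0, 5 mM NaCl, 2 mM MgCl2, 1 mM DTT, 0.01% Tween-20, 2.5 ug/ml poly(dI-dC); 15 min cpd preinc, RT. Start: 200 nM forked DNA + 2 mM ATP (final). TAMRA read, 2 reads 2 h apart.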
# [2] = target: Thioredoxin reductase 1, cytoplasmic (Rattus norvegicus) (UniProt O89049); assay: qHTS Assay for Substrates of Mammalian Selenoprotein Thioredoxin Reductase 1 (TrxR1) (AID 488772);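 also: NADPH fluorescence in the first read after selenite addition and not the 8 min delta; 0% is about no effect; a drop in NADPH fluorescence below the no-compound background marks a TrxR1 substrate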
# Procedure, shortened: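 Quantitative HTS in Tris-HCl buffer at pH 7.5 with EDTA and Tween-20, using rat TrxR1, 400 uM NADPH and 400 uM selenite (final). A fall in initial NADPH fluorescence relative to background marked substrate behaviour.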
# [3] = target: Cytochrome P450 2C9 (Homo sapiens) (UniProt P11712); assay: qHTS Assay for Inhibitors and Substrates of Cytochrome P450 2C9 (AID 883); also: nearly all actives have a fitted effect of over 60% in size; also: potency is read from the fitted curve at half-maximal effect
# Procedure, shortened: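 A luminogenic readout tracked human CYP2C9 (10nM) converting deoxyluciferin (100uM, at KM) in 25mM KPO4 during 60 min at 37C with regenerated NADPH. Values normalized to 57uM sulphaphenazole as complete inhibition.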
# [4] = qHTS profiling for inhibitors of Plasmodium falciparum (3D7) proliferation (AID 743322; call rule not given here;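 also: infected erythrocytes exposed to compound for 72 h before lysis; 100% = DMSO vehicle wells and 0% = 0.29 µM artemisinin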); conditions: P. falciparum 3D7 proliferation; at 28.7 µM (top of the series)
# Procedure, shortened: (§1)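 Erythrocytes infected with P. falciparum (0.3% parasitemia, 2.5% hematocrit) incubated with compounds 72 h at 37 C, 5% CO2. Lysis with saponin/Triton buffer containing SYBR Green I, overnight at room temperature in the dark; DNA fluorescence (485/535 nm) normalised to 0.29 uM artemisinin and DMSO.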
# [5] = qHTS profiling for inhibitors of Plasmodium falciparum (DD2) proliferation (AID 743323; call rule not given here); conditions: lower = more inhibition; at 28.7 µM (top of the series)
# Procedure, shortened: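 Parasite DNA quantified by SYBR Green fluorescence (ex 485, em 535 nm) after saponin/Triton lysis and overnight dark incubation. Cultures: 0.3% parasitemia, 2.5% hematocrit, 72 h, 37 C; data scaled between DMSO and 0.29 uM artemisinin.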
# [6] = qHTS profiling for inhibitors of Plasmodium falciparum (HB3) proliferation (AID 743324); conditions: Plasmodium falciparum HB3 blood-stage proliferation; at 28.7 µM (top of the series);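 also: 100% = DMSO vehicle wells and 0% = artemisinin-treated control wells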
# Procedure, shortened: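 P. falciparum HB3 grown in erythrocytes (0.3% parasitemia, 2.5% hematocrit final) with compound for 72 h at 37 C, 5% CO2. Parasite DNA detected by SYBR Green after saponin/triton lysis overnight; normalized to 0.29 uM artemisinin and DMSO.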
# [7] = qHTS profiling of the MIPE4 collection as inhibitors of Plasmodium falciparum (DD2) proliferation (AID 743345; call rule not given here); conditions: P. falciparum Dd2 in erythrocytes, SYBR Green DNA, 72 h; at 28.5 µM (top of the series) unless noted
# Procedure, shortened: as §1
# [8] = target: DNA repair nuclease/redox regulator APEX1 (Homo sapiens) (UniProt P27695); assay: qHTS Validation Assay for Inhibitors of the Human Apurinic/apyrimidinic Endonuclease 1 (APE1) (AID 1705; also: potency is read from the fitted curve at half-maximal effect)
# Procedure, shortened: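 Endonuclease activity of human APE1 is followed as dequenching when the enzyme incises a tetrahydrofuran abasic site in a short duplex labelled 5'-TAMRA/3'-BHQ-2 (50 nM final), after 15 min enzyme–compound preincubation at room temperature.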
# [9] = Validation screen for small molecules that induce DNA re-replication in MCF 10A normal breast cells (AID 463097); also: potency is read from the fitted curve at half-maximal effect; nearly all actives have a fitted effect of over 60% in size
# Procedure, shortened: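 DNA re-replication was detected as a rise in nuclei with elevated Hoechst fluorescence after a 48 hr compound exposure of MCF 10A cells at 37 C.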
# [10] = qHTS assay for small molecule antagonists of peroxisome proliferator-activated receptor delta signaling (AID 588535; active = well fitted inhibition curve with a large enough effect in the signal ratio, with a control signal flat, not every such curve was filed as active; the % refers to the signal ratio;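 as to max response: cells co-treated with a PPAR-delta agonist as stimulator during compound exposure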); conditions: HEK293T PPARd-UAS-bla, beta-lactamase FRET ratio, 18 h; 460 nm channel
# Procedure, shortened: (§2)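 Reporter: UAS-bla under PPAR-delta response element, HEK293T host. Medium: 2% charcoal/dextran FBS. Dosing: titration, 18 hrs, 37 C. Detection: CCF4, 2 hrs RT, 405 ex/460 and 530 em.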
# [11] = target: Peroxisome proliferator-activated receptor delta (Homo sapiens) (UniProt Q03181); assay: as above
# Procedure, shortened: as §2
# [12] = target: Peroxisome proliferator-activated receptor gamma (Homo sapiens) (UniProt P37231); assay: qHTS assay for small molecule antagonists of peroxisome proliferator-activated receptor gamma signaling (AID 588537; active = well fitted inhibition curve with a large enough effect in the signal ratio, with a control signal flat, not every such curve was filed as active; the % refers to the signal ratio;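 also: reporter cells co-stimulated with 50 nM rosiglitazone agonist during compound treatment; % of control where 0% means no effect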)
# Procedure, shortened: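 We seeded GeneBLAzer HEK293 reporter cells at 3000 per well, allowed 6-6.5 h attachment at 37 C, then co-treated with test compound titrations and 50 nM rosiglitazone overnight (16 h). Inhibition was quantified from 460/530 nm emission ratios.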
# [13] = qHTS assay to identify small molecules that stimulate interleukin-8 (IL-8) secretion (AID 651758; active = well fitted activation curve with a large enough effect in the signal ratio; the % refers to the signal ratio; also: 0% is about no effect)
# Procedure, shortened: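 THP-1, 2000 cells/well; cpd 16 h, 37 C; add cryptate + XL665 anti-IL-8 Abs; RT 1-3 h; TR-FRET read.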
# [14] = qHTS for differential inhibitors of proliferation of Plasmodium falciparum line 3D7 (AID 1876); also: potency is read from the fitted curve at half-maximal effect
# [15] = qHTS Assay for Identifying Gametocytocidal Compounds (AID 743244);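 also: % is scaled to controls: 0 for no effect and ±100 for the full control effect; actives lower the fluorescent signal which means gametocytes are killed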; conditions: P. falciparum 3D7 stage III-V gametocytes, alamarBlue, 72 h; max response: stronger effect = lower value
# Procedure, shortened: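 Late gametocytes (III–V), P. falciparum 3D7; 72 h drug, then 24 h alamarBlue; resazurin reduction read by fluorescence.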
# [16] = qHTS for differential inhibitors of proliferation of Plasmodium falciparum line 7G8 (AID 1815);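 also: potency is read from the fitted curve at half-maximal effect; parasite growth measured after three days of incubation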
# [17] = qHTS for differential inhibitors of proliferation of Plasmodium falciparum line D10 (AID 1877);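 also: potency is read from the fitted curve at half-maximal effect; parasites grown with compound for 72 h before DNA staining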
# [18] = qHTS for differential inhibitors of proliferation of Plasmodium falciparum line Dd2 (AID 1882); conditions: Potency: Plasmodium falciparum Dd2 proliferation inhibition; also: potency is read from the fitted curve at half-maximal effect; nearly all actives have a fitted effect of over 65% in size
# Procedure, shortened: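 Dd2-infected erythrocytes (0.3% parasitemia, 2.5% hematocrit final) incubated with compound 72 h at 37 C, 5% CO2; lysed with saponin/Triton buffer containing SYBR Green I, incubated overnight in the dark, then read by fluorescence (485/535 nm). Normalized to 0.29 uM artemisinin and DMSO.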
# [19] = qHTS for differential inhibitors of proliferation of Plasmodium falciparum line HB3 (AID 1886); conditions: Potency: Plasmodium falciparum HB3 proliferation inhibition;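 also: potency is read from the fitted curve at half-maximal effect; parasites grown with compound for 72 h before SYBR Green readout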
# [20] = target: Estrogen receptor (Homo sapiens) (UniProt P03372); assay: qHTS assay for small molecule agonists of estrogen receptor alpha signaling (AID 588514; calls by dose curve;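 also: 0% = vehicle only and 100% = reference agonist; nearly all actives have a fitted effect of over 70% in size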)
# Procedure, shortened: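 Cells were plated at 5000/well, incubated 4 hrs at 37 C, dosed with compound titration series, incubated 18 hrs at 37 C, loaded with CCF4 dye for 2 hrs at RT, then fluorescence was read.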
# Chain of Peroxisome proliferator-activated receptor delta (Homo sapiens) (Q03181 whole entry, looked up): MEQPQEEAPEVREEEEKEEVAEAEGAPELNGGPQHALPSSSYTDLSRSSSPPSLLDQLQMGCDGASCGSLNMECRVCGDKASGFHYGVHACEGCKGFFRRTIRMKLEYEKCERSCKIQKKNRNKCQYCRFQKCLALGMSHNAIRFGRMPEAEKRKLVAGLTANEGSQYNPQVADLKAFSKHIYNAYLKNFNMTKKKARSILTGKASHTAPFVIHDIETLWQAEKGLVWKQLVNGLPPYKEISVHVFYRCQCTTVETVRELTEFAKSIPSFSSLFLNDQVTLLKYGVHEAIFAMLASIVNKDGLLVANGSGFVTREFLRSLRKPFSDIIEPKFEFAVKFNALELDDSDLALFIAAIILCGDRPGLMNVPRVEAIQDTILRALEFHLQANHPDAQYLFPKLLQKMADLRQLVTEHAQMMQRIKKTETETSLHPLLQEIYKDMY
# Chain of Peroxisome proliferator-activated receptor gamma (Homo sapiens) (P37231 whole entry, looked up): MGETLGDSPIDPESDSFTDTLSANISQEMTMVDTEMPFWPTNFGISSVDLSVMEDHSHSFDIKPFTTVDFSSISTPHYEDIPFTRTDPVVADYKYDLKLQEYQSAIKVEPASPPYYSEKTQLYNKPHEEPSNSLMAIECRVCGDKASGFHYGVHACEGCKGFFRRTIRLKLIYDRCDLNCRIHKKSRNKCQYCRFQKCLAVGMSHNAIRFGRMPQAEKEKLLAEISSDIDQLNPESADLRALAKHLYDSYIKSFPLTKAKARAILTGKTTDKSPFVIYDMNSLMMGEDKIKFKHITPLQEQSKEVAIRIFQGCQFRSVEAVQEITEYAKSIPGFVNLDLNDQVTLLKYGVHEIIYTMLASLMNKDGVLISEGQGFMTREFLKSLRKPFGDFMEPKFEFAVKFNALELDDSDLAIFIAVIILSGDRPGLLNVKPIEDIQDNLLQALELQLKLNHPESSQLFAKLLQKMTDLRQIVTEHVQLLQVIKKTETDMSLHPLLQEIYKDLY
# Chain of Estrogen receptor (Homo sapiens) (P03372 whole entry, looked up): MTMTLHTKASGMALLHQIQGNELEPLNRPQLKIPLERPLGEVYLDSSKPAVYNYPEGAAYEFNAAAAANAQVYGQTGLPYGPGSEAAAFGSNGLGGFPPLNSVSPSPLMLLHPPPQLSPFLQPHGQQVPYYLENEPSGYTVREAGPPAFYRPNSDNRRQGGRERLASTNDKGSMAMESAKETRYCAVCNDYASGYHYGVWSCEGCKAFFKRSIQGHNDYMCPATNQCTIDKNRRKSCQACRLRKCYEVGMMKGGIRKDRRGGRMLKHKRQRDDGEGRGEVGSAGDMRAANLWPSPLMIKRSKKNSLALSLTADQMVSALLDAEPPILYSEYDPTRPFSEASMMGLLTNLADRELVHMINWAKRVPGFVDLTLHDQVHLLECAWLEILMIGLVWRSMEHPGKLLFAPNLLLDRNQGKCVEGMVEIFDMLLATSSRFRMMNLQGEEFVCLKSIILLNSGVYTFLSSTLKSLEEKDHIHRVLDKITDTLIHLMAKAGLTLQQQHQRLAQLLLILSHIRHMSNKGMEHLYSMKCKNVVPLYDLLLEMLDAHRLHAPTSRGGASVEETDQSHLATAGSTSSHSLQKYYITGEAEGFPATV
# Chain of Thioredoxin reductase 1, cytoplasmic (Rattus norvegicus) (O89049 whole entry, looked up): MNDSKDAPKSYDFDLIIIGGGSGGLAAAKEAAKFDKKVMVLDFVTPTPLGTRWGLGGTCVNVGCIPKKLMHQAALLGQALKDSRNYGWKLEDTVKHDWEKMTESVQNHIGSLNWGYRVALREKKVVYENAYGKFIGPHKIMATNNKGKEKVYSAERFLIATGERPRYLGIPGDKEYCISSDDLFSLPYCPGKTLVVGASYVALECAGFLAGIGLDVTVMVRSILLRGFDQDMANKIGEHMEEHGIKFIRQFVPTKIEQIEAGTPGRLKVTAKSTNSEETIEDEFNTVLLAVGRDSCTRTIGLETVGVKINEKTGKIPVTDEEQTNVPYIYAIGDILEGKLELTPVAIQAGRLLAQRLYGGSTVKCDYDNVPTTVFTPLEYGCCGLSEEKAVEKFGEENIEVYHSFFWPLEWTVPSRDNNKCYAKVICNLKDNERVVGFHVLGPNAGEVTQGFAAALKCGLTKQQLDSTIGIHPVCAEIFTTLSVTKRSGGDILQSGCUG
# Chain of DNA repair nuclease/redox regulator APEX1 (Homo sapiens) (P27695 whole entry, looked up): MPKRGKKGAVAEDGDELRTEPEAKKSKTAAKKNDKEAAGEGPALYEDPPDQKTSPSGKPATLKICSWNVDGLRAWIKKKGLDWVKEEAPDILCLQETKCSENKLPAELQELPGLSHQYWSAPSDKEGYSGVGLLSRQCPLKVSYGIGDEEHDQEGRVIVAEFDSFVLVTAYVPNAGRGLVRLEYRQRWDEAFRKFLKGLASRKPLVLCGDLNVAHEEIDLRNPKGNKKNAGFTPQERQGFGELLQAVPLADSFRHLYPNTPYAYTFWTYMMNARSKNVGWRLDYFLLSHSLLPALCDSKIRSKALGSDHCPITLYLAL
# Chain of Cytochrome P450 2C9 (Homo sapiens) (P11712 whole entry, looked up): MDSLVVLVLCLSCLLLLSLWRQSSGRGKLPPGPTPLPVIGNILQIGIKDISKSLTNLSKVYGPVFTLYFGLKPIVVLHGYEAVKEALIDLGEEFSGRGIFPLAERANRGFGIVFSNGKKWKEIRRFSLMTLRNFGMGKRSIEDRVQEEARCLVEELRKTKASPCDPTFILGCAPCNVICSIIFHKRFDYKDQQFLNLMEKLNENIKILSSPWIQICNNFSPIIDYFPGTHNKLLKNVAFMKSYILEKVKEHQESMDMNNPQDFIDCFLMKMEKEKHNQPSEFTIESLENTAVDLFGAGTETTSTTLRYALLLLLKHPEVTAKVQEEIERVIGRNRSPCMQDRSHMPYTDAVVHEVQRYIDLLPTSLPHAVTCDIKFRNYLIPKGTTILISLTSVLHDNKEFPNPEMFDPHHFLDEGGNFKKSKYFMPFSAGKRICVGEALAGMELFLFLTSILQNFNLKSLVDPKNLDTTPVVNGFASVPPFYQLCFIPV
# Chain of RecQ-like DNA helicase BLM (Homo sapiens) (P54132 whole entry, looked up): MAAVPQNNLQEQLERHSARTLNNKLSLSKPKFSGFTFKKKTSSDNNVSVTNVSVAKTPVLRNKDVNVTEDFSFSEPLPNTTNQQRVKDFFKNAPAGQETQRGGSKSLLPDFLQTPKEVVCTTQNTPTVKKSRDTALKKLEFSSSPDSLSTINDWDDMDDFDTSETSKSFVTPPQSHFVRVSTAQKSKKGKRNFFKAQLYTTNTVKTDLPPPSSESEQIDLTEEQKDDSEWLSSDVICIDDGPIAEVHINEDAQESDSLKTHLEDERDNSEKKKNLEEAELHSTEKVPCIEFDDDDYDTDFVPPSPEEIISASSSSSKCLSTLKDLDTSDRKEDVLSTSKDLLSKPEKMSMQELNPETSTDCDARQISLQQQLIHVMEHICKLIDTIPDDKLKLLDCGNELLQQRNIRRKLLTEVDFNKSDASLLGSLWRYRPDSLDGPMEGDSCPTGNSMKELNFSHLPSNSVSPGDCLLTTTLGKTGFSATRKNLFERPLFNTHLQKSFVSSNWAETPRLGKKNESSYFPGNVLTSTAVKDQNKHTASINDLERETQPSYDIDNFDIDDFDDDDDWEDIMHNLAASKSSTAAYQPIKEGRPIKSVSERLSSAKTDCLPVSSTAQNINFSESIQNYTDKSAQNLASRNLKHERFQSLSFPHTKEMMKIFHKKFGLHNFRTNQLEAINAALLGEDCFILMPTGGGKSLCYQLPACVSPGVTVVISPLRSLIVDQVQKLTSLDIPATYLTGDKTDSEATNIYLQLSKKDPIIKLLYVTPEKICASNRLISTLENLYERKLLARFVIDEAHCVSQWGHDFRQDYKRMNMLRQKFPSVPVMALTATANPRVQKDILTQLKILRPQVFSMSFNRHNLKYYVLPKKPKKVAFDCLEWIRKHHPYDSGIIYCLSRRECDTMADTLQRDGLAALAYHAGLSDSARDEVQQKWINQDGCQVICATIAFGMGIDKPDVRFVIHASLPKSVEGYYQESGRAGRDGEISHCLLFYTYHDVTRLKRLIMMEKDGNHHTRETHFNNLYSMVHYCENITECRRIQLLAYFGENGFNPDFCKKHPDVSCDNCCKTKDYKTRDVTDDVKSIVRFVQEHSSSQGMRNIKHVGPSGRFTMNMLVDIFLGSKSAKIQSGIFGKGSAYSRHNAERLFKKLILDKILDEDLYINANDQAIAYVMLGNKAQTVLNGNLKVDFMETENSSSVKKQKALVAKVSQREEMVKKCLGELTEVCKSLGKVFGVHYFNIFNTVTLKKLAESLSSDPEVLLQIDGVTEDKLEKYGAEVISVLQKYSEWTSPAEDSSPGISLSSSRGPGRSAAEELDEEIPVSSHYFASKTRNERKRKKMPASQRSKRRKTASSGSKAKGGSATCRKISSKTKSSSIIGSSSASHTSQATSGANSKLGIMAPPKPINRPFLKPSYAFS
smiles,measurement,setting,value
Nc1nc(N)c2nc(CNc3ccc(C(=O)NC(CCC(=O)O)C(=O)O)cc3)cnc2n1 (configuration not stated),Potency,[1],20 µM (active)
same,outcome,[2],inactive
O=C1Nc2ccc(I)cc2/C1=C/c1cc(Br)c(O)c(Br)c1,Potency,[3],0.0794 µM (active)
O=C(O)c1ccccc1C(=O)Nc1ccc(-c2ccccc2)cc1,remaining parasite growth % (stronger effect = lower value),[4],93.1%
same,"activity, percent of control",[5],92.6%
same,"remaining proliferation (% of control), lower = more inhibition",[6],75.7%
COC1CCC(N(C(=O)C2CCC(C)CC2)c2cc(C3=CCCCC3)sc2C(=O)O)CC1 (configuration not stated),"parasite growth remaining, % of DMSO control (lower = more inhibition)",[7],61.5%
Nc1nc2ccc(Cl)cc2c2nc(-c3ccco3)nn12,Potency,[3],inactive
Oc1ccccc1O,Potency,[8],35.5 µM (active)
Nc1nc2[nH]c(=O)cnc2c(=O)[nH]1,outcome,[2],inactive
O=c1oc(Cl)c(Cl)c2ccccc12,Potency,[9],5.01 µM (active)
c1ccc2c(c1)-c1cccc3cccc-2c13,max response,[10],27.3%
same,outcome,[11],inactive
same,Potency,[12],inactive
c1ccc(Nc2ccc3ccccc3c2)cc1,max response,[10],41.7% and -2.21%
same,outcome,[11],inactive
CC(=O)/C=C/c1ccccc1,max response,[10],11.6%
same,outcome,[11],inactive
same,Potency,[13],inactive
NO,Potency,[8],inactive
same,Potency,[14],12.6 µM (active)
COc1ccc2c(c1)CCC1C2CC[C@@]2(C)C1CC[C@@H]2NCCCCCCN1C(=O)C=CC1=O (some centres not stated),max response,[15],27.3% (inactive)
O=C(O)CNC(=O)C(CS)Cc1ccccc1 (configuration not stated),max response,[15],-3.2% (inactive)
N#C/C(=C\c1ccc(O)c(O)c1)C(=O)NCCCNC(=O)/C(C#N)=C/c1ccc(O)c(O)c1,Potency,[16],2.82 µM (active)
same,Potency,[14],2.24 µM (active)
same,Potency,[17],2.24 µM (active)
same,Potency,[18],3.16 µM (active)
same,Potency,[19],2 µM (active)
COC1=CC(=O)OC(CCc2ccc3c(c2)OCO3)C1 (configuration not stated),Potency,[12],inactive
same,Potency,[13],inactive
COc1cc([C@@H]2c3cc4c(cc3[C@H](O)C3COC(=O)[C@@H]32)OCO4)cc(OC)c1OC (some centres not stated),Potency,[19],15.8 µM (active)
same,Potency,[9],0.0355 µM (active)
CCOC(=O)c1ccccc1N,Potency,[20],inactive
CN1[C@@H](CC(=O)c2ccccc2)CCC[C@H]1C[C@H](O)c1ccccc1,Potency,[16],6.31 µM (active)
same,Potency,[18],8.91 µM (active)
CC(C)COC(=O)c1ccccc1C(=O)OCC(C)C,Potency,[20],inactive
same,Potency,[12],inactive
CCCCCCCCCC[Si](C)(C)CCC(=O)NC(Cc1ccc(C)cc1)c1ccccc1 (configuration not stated),Potency,[16],3.55 µM (active)
same,Potency,[14],2.82 µM (active)
same,Potency,[17],3.55 µM (active)
same,Potency,[18],5.01 µM (active)
same,Potency,[19],2.82 µM (active)
